HCMV inh: qHTS Assay for inhibitors of the human cytomegalovirus (HCMV); HFF cells, HCMV-luciferase reporter, 72 h; hits give low values; activity change, negative = inhibition, % at 57.5 µM; 4.5% of 410,000 active; AID 1259415, 2018; in the data active means activity change below about -60%; inconclusive means no clear call, values can overlap the other calls; inactive means above about -39%
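Inhibition of viral replication was scored as loss of reporter luminescence in HFFs infected with HCMV-luciferase (MOI 1 PFU/cell) for 72 h; compounds tested at 2 doses, normalized to buffer and Salinomycin controls.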
LASV entry inh: qHTS for Inhibitors of binding or entry into cells for Lassa Virus; Lassa virus pseudotype entry inhibition, cell reporter; Potency, µM (series often up to 37.9 µM), for inactives: at the highest dose activity change, negative = inhibition, hits mostly inhibitors; 1.2% of 300,000 active; calls by dose curve; tested in HEK293 cells; further: potency means the concentration at half of the fitted maximal effect; nearly all actives have a fitted effect of over 50% in size
Marburg entry inh: qHTS for inhibitors of binding or entry into cells for Marburg Virus | 1.8% of 300,000 active | Marburg virus pseudotyped entry inhibition, cell reporter | Potency, µM (top dose mostly 37.8 µM), inactives show top-dose activity change, negative = inhibition, actives largely listed as inhibitors; calls by dose curve; tested in HEK293 cells; further: potency means the concentration at half of the fitted maximal effect
VACV mCherry inh: qHTS for Stage-Specific Inhibitors of Vaccinia Orthopoxvirus: mCherry Reporter Primary qHTS; Potency, µM (titrated, usually from 36.5 µM), without a hit: top-dose activity change, negative = inhibition, usual class: inhibitors; 0.63% of 310,000 active; Vaccinia virus mCherry reporter infection, fluorescence; calls by dose curve; tested in A549 cells; further: potency means the concentration at half of the fitted maximal effect; nearly all actives have a fitted effect of over 35% in size
Vaccinia Venus: qHTS for Stage-Specific Inhibitors of Vaccinia Orthopoxvirus: Venus Reporter Primary qHTS. Vaccinia virus Venus reporter expression, fluorescence. Potency, µM (highest dose often 36.5 µM), for inactives: top-dose activity change, negative = inhibition, hits mostly inhibitors. 0.46% of 330,000 active. AID 720580, 2013; calls by dose curve; tested in A549 cells; further: potency means the concentration at half of the fitted maximal effect; nearly all actives have a fitted effect of over 30% in size
HCV inhibitor: qHTS Assay for Inhibitors of Hepatitis C Virus (HCV). Huh7.5.1 HCVcc-Cre infection, luciferase reporter, 44 h. Potency, µM (top dose mostly 41.8 µM), for inactives: at the top dose activity change, negative = inhibition, usual class: inhibitors. 3.4% of 340,000 active; active means well fitted inhibition curve with a large enough effect; inconclusive means small, poorly fitted or top-dose-only effect, or another doubt; inactive means no such curve, though single readings can be large or run the other way; further: potency means the concentration at half of the fitted maximal effect
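Cells seeded at 1,000/well and cultured 4 h, then compounds added followed by HCVcc-Cre virus (~0.5 moi). After 44 h further culture, luciferase substrate was added, plates held 15 min at room temperature, and luminescence read for 15 sec.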
An asterisk follows results filed as active; i = inactive; u = inconclusive; x = not tested or not shown; + = active, no number; ! = a repeat was not active; [ ] = dose if it differs, or a comment. Most compounds without a hit are left out; they make up all but 7.8% or so of the library. On the % scale 0 is the no-effect control and ±100 the full control effect.

SMILES | HCMV inh | LASV entry inh | Marburg entry inh | VACV mCherry inh | Vaccinia Venus | HCV inhibitor
COC(=O)Oc1ccc(/C=C/C(=O)OC(C)C)cc1OC(=O)OC | -5 | -7% | u | u | -12% | u
CN1CCN(CCCNC(=O)c2ccc(/C=C3\Sc4ccccc4N(Cc4ccc(F)cc4)C3=O)cc2)CC1 | -67* | x | x | x | x | u
CCSc1nc2ccccc2c(OCc2ccccc2Cl)c1C(=O)OC | -9 | 13%[46.1 µM] | x | -11% | 0% | x
O=C(CNc1cccc(F)c1)Nc1cccc(S(=O)(=O)N2CCCCC2)c1 | 4 | -9% | 1%[46.1 µM] | 0% | -7% | u
O=C(Nc1ccc(Cl)c(-c2nc3ccccc3o2)c1)c1ccc(-c2cccc([N+](=O)[O-])c2)o1 | -103* | 0%[46.1 µM] | 19%[46.1 µM] | -3% | -3% | x
Cc1ccc(S(=O)(=O)N(C)c2ccc(C(=O)Nc3ccc(C)cn3)cc2)cc1 | -37 | u | u | -10% | -8% | 5µM*
COc1cc(OC)cc(-c2nc3ccccc3c(=O)n2OC(=O)c2ccccc2C)c1 | -34 | 11µM* | u | -19% | u | 6%
O=C(C(Cl)Cl)N1c2ccccc2OCC1c1ccccc1 (stereo not drawn) | -61* | -1% | -21% | x | x | 13µM*
C=CCN1c2ccccc2[C@]23CCC(=O)N(CC(=O)OC)C2=NC(C(=O)OC)=C(C(=O)OC)[C@H]13 | x | x | 18%[14.2 µM] | x | x | x
Cc1ccc(-n2nc3c(N4CCC(C(=O)N5CCCCCC5)CC4)nnc(C)c3c2C)cc1 | x | x | x | x | x | -26%
Cc1ccc(C2NC(c3ccc4c(c3)OCO4)=CC(c3cc(Br)ccc3O)N2)cc1 (stereo not drawn) | x | x | x | -19% | 5% | x
O=C(O)CN1C(=O)COc2ccc(S(=O)(=O)N3CCCCCC3)cc21 | -61* | x | x | x | x | 22%
COc1ccccc1CCNCc1cc2cccc(C)c2nc1-c1cccs1 | x | x | x | -9% | -3% | x
CCCOc1ccccc1/C=C1\SC(N2CCCCC2)=NC1=O | -82* | u | u | -14% | 6% | 10µM*
CCOc1ccc(NS(=O)(=O)c2ccc(NC(=O)C3CCCO3)cc2)cc1 (stereo not drawn) | 3 | 8.9µM* | -23% | x | -27% | u
Cc1ccc(-n2ncc(C(=O)NCCN3CCCC3)c2C2CCN(C(=O)OC(C)(C)C)CC2)cc1 | 0 | -23%[46.1 µM] | x | i | -21% | x
CC(Nc1nc(N2CCCCC2)nc2ccccc12)c1ccccc1 (stereo not drawn) | -36 | u | u | x | x | u
CC(=O)c1cccc(Oc2cc(NN3CCCCC3)c([N+](=O)[O-])cc2[N+](=O)[O-])c1 | -37 | x | x | u | u | 8.9µM*
CC1CCN(S(=O)(=O)c2ccc3nc(Nc4cccc(F)c4)ccc3c2)CC1 | -102* | -21%[46.1 µM] | x | u | -24% | x
O=C(Nc1ccccc1)Nc1cccc(C(F)(F)F)c1 | -34 | -15% | -6%[46.1 µM] | -10% | -15% | u
COc1ccccc1C(CCNCc1ccc(N(C)C)cc1)c1ccc(OC(C)C)cc1 (stereo not drawn) | -101* | x | x | x | x | u
COc1cccc(O)c1CN1CCC(C(=O)Nc2ccc(Oc3cccnc3)cc2)CC1 | u | -26% | 11µM* | i | -17% | u
COc1ccc(-c2nc(NC(C)=O)sc2-c2ccc(OC)cc2)cc1 | 7 | 1% | -3%[46.1 µM] | -16% | -13% | u
CCCCCN1CSC(=S)N(Cc2ccccc2)C1 | u | -4% | -5% | i | -12% | 5%
Cc1c(Cl)cccc1NC(=S)N1CCCN(Cc2ccccc2F)C1 | -9 | u | 10µM* | u | -22% | 1%
CSc1ccc(CCNC(=O)CCn2c(=O)c3cccn3c3cccnc32)cc1 | 15 | 4%[46.1 µM] | x | -11% | -14% | x
CC(C)C(=O)Nc1ccc(N2CCN(C(=O)c3cccs3)CC2)cc1 | 97 | 4% | 14% | -12% | -4% | 17%
